Test results taken from the supplement of paper PMC3334620.
Over roughly 33,000 sequences, “E-score (-0.5 to 0.5)” has its median near -0.0014; the highest 2% begin near 0.25. What follows is part of a selection rich in the highest values, with near analogues and random picks from the rest.

Target: T1, Cad1 (UniProt P24813)
T1 sequence: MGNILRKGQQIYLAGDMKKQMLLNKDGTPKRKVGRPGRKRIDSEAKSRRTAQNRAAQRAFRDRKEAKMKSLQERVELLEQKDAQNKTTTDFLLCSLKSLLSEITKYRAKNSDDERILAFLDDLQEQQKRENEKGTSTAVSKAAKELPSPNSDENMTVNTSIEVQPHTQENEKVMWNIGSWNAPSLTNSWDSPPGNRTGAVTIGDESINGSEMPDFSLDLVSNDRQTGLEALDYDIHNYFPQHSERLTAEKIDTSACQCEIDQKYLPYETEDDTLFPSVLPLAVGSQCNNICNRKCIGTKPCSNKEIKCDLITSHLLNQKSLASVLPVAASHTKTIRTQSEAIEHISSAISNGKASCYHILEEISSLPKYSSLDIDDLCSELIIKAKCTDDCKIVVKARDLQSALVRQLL
Assay: PBM E-score (8-mer binding enrichment) (E-score (-0.5 to 0.5)); higher = stronger / more preferred TF binding
Details: protein concentration: 100 nM; construct: GST-full length
Method in brief: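 Universal all-10-mer Agilent arrays, double-stranded by primer extension on fresh or once-stripped slides, were probed with about 100-200 nM GST-tagged yeast transcription factors made by PURExpress. Fluorescent anti-GST detected bound protein, and masliner normalised the scans. E-scores from the Universal PBM Analysis Suite were given to each ungapped eight-base word pooled with its reverse complement.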

Sequence	PBM E-score
CAATTTTC	0.125
ATGGTCTC	0.102
GACAAATC	0.306
CGCGTTCC	0.132
AGTAATCC	0.229
ATGAGTAG	0.0743
TCCGCGGA	0.311
AATGGCCC	-0.158
CGCGGATA	0.258
ACCAGAGG	-0.164
AAATTCCA	0.308
AGTAGATC	-0.191
CTTAATGA	0.00816
CACGATTA	0.162
ACTAAAAT	0.255
ACCAACGT	0.0535
AAACGAAT	0.017
GGTCGACC	0.263
GGCTTTAA	-0.12
CATATTCG	0.129
AGGATCTA	-0.266
ACCCGCGC	0.256
ATTACATC	0.209
CAGTAGTC	-0.207
CCGACAAG	-0.0166

Sequence	PBM E-score
ACTACATA	0.0142
CTACATAA	-0.0789
CAATATAA	0.283
GACTAAGC	0.228
AACCCTCG	-0.0276
AAGCTGAT	0.216
TGTACACA	0.256
ACCACACC	-0.169
CTCGCTCA	0.138
CCAACTAG	0.0684
ATGTGACA	0.281
ATGCATTA	0.265
ATTTGAAA	0.251
ATGAAAAG	0.0321
CGAACTCC	0.0429
CAGCGCGG	0.112
ATTTGATC	-0.0183
GACCGTAA	-0.061
CGAAATCC	0.0502
AATCAGCA	0.258
ACAGAAAA	0.281
GGACCACA	0.137
GTACTCAC	0.158
AACCGCGT	0.122
CCAATCGA	0.105

Sequence	PBM E-score
GACTAAGA	0.0179
AGCGCGAG	0.0178
CAAATTAA	0.207
AACAGCGC	0.0746
CAAGTACG	-0.268
ATTTGTTC	0.265
GTAATCAA	0.253
CGCCAACA	0.157
ATGTCGAA	-0.00122
CCGTCGAC	-0.0671
TACCGCGA	0.172
AGCGAAGA	-0.118
ATGAACGC	0.252
GCTTATTA	0.369
CTAATCGC	0.0731
GACTTATA	0.214
ATGAATAG	0.0469
CTATATCC	-0.0465
GCCTCAGC	-0.0857
GGTGATTA	0.236
AGTATCGG	0.0469
CGGGCAGA	0.0491
CGCTCAAA	0.0635
ACCTCTTA	0.153
AGTCGCGG	-0.179

Sequence	PBM E-score
AGTCGACT	0.287
AAACTAAT	0.36
ATGCATTC	0.196
ACCCTCTC	-0.183
AACAATAT	0.338
GTTCGGAA	0.174
GATTTCAA	0.013
AACCTTGA	0.0727
AGACCACA	-0.0838
AAATAATT	0.295
CGGGTAGA	0.0106
CGATCCCG	-0.265
ATGACATC	0.232
ACGGCATA	0.16
TCACAGGA	-0.0436
CCTGCCTA	-0.0584
GCTCATGA	0.0686
ATAAATTG	0.253
TGTGTTAA	0.19
CTCGGGGA	-0.0482
CAGGCTAA	-0.266
TCGCGAAA	0.168
CATTTCAA	0.174
ACCGATTA	0.123
ATAGCTAA	0.0748

Sequence	PBM E-score
CCAAGACC	-0.0342
AGAGTTGG	-0.0857
CATTACTA	0.25
CTGCGCGC	0.302
ACAAAGTG	0.0733
CTGCTTAA	0.0117
CTTAGAGC	-0.0659
GTCTCCTA	-0.194
GCGAGGCC	-0.113
GACATTAA	0.124
CGACCATA	-0.0443
ACTGTAAT	0.111
GATACTGA	0.14
AGGATTAT	-0.0734
CCGTTGGA	-0.182
ATATCGCA	-0.0511
CTATTACA	0.123
ACCGTGTA	0.00454
ACAAATAT	0.262
ATCGAACG	-0.0756
CCCCCTGA	-0.414
CCTAGTGA	-0.171
ACGTAAGA	0.199
